Measured values published in PubChem BioAssay AID1159580 (chemical genetic matrix, 2015).
Hit rate of the full screen: of about 5,500 compounds, about 2,000 (36%) were called active. Not shown: some 18% with an inconclusive outcome. Rule as the data show it: active = normalized growth mostly below about 0.91 (no sharp cut-off); inconclusive = no clear call, values can overlap the other calls; inactive = mostly above about 0.92. This is one part of the list.

Assay: chemical genetic growth profiling, strain panel (AID 1159580);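 also: tested at 20 µM; growth read once vehicle control cultures reached saturation at 30 °C; 1 = growth at the plate median or of vehicle wells; lower values mean less growth of the strain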
Details: growth OD

Measured: normalized growth

COc1cc2c(cc1OC)C1(O)C(=O)c3ccc(O)c(C(=O)O)c3OC1CO2 (stereo not drawn)
inactive: S. cerevisiae deletion strains, locus YKL009W, strain mrt4, active compounds read low 1.06 | S. cerevisiae deletion strains, locus YKL068W, active compounds read low 0.983 | S. cerevisiae deletion strains, locus YKL085W, strain MDH1 (second series), active compounds read low 0.975 | S. cerevisiae deletion strains, locus YKL085W, strain MDH1, active compounds read low 0.975 | S. cerevisiae deletion strains, locus YKL160W, strain elf1, active compounds read low 0.984 | S. cerevisiae deletion strains, locus YKL190W, strain CNB1, active compounds read low 0.991 | S. cerevisiae deletion strains, locus YKR001C, strain vps1, active compounds read low 1.01 | S. cerevisiae deletion strains, locus YKR026C, strain gcn3, active compounds read low 0.99 | S. cerevisiae deletion strains, locus YKR091W, strain srl3, active compounds read low 0.992 | S. cerevisiae deletion strains, locus YLL001W, strain dnm1, active compounds read low 1 | S. cerevisiae deletion strains, locus YLL026W, active compounds read low 0.993 | S. cerevisiae deletion strains, locus YLL041C, strain sdh2, active compounds read low 0.998 | S. cerevisiae deletion strains, locus YLR027C, strain aat2, active compounds read low 0.998 | S. cerevisiae deletion strains, locus YLR039C, strain RIC1, active compounds read low 1.08 | S. cerevisiae deletion strains, locus YLR058C, strain SHM2, active compounds read low 1.01 | S. cerevisiae deletion strains, locus YLR102C, strain apc9, active compounds read low 0.975 | S. cerevisiae deletion strains, locus YLR113W, strain HOG1, active compounds read low 0.982 | S. cerevisiae deletion strains, locus YLR221C, strain rsa3, active compounds read low 1.02 | S. cerevisiae deletion strains, locus YLR258W, strain gsy2, active compounds read low 0.99 | S. cerevisiae deletion strains, locus YLR262C, strain YPT6 (second series), active compounds read low 1.02 | S. cerevisiae deletion strains, locus YLR262C, strain YPT6, active compounds read low 1.08 | S. cerevisiae deletion strains, locus YLR268W, strain sec22, active compounds read low 1.02 | S. cerevisiae deletion strains, locus YLR320W, strain mms22, active compounds read low 1.01 | S. cerevisiae deletion strains, locus YLR330W, strain CHS5, active compounds read low 1 | S. cerevisiae deletion strains, locus YLR342W, strain FKS1, active compounds read low 1.02 | S. cerevisiae deletion strains, locus YLR357W, strain rsc2, active compounds read low 0.987 | S. cerevisiae deletion strains, locus YLR370C, strain arc18, active compounds read low 0.988 | S. cerevisiae deletion strains, locus YLR371W, strain rom2, active compounds read low 1 | S. cerevisiae deletion strains, locus YLR384C, strain iki3, active compounds read low 0.985 | S. cerevisiae deletion strains, locus YLR418C, strain cdc73, active compounds read low 1 | S. cerevisiae deletion strains, locus YML016C, strain PPZ1, active compounds read low 1.01 | S. cerevisiae deletion strains, locus YML032C, strain rad52, active compounds read low 1.01 | S. cerevisiae deletion strains, locus YML120C, strain ndi1, active compounds read low 1 | S. cerevisiae deletion strains, locus YML124C, strain tub3, active compounds read low 0.99 | S. cerevisiae deletion strains, locus YMR058W, strain fet3, active compounds read low 0.995 | S. cerevisiae deletion strains, locus YMR078C, strain ctf18, active compounds read low 0.992 | S. cerevisiae deletion strains, locus YMR125W, strain sto1, active compounds read low 0.983 | S. cerevisiae deletion strains, locus YMR129W, active compounds read low 0.987 | S. cerevisiae deletion strains, locus YMR205C, strain PFK2, active compounds read low 1.02 | S. cerevisiae deletion strains, locus YMR223W, strain ubp8, active compounds read low 0.98 | S. cerevisiae deletion strains, locus YMR231W, strain pep5, active compounds read low 0.994 | S. cerevisiae deletion strains, locus YMR307W, strain GAS1, active compounds read low 1.18 | S. cerevisiae deletion strains, locus YNL067W, strain RPL9B, active compounds read low 0.977 | S. cerevisiae deletion strains, locus YNL071W, strain lat1, active compounds read low 0.991 | S. cerevisiae deletion strains, locus YNL128W, strain TEP1, active compounds read low 1 | S. cerevisiae deletion strains, locus YNL153C, strain GIM3, active compounds read low 0.991 | S. cerevisiae deletion strains, locus YNL183C, strain NPR1, active compounds read low 0.94 | S. cerevisiae deletion strains, locus YNL209W, strain ssb2, active compounds read low 0.989 | S. cerevisiae deletion strains, locus YNL233W, strain BNI4, active compounds read low 0.996 | S. cerevisiae deletion strains, locus YNL248C, strain rpa49, active compounds read low 0.974 | S. cerevisiae deletion strains, locus YNL250W, strain rad50, active compounds read low 0.968 | S. cerevisiae deletion strains, locus YNL271C, strain bni1, active compounds read low 0.99 | S. cerevisiae deletion strains, locus YNL298W, strain CLA4, active compounds read low 0.985 | S. cerevisiae deletion strains, locus YNL307C, strain MCK1, active compounds read low 0.984 | S. cerevisiae deletion strains, locus YNL322C, strain KRE1 (second series), active compounds read low 1.01 | S. cerevisiae deletion strains, locus YNL322C, strain KRE1, active compounds read low 0.988 | S. cerevisiae deletion strains, locus YNR049C, strain mso1, active compounds read low 0.996 | S. cerevisiae deletion strains, locus YNR052C, strain pop2, active compounds read low 0.999 | S. cerevisiae deletion strains, locus YOL006C, strain TOP1, active compounds read low 1.38 | S. cerevisiae deletion strains, locus YOL012C, strain htz1 0.856 | S. cerevisiae deletion strains, locus YOL147C, strain pex11, active compounds read low 0.995 | S. cerevisiae deletion strains, locus YOR001W, strain rrp6, active compounds read low 1.02 | S. cerevisiae deletion strains, locus YOR061W, strain CKA2, active compounds read low 1.05 | S. cerevisiae deletion strains, locus YOR069W, strain VPS5, active compounds read low 0.989 | S. cerevisiae deletion strains, locus YOR070C, strain gyp1, active compounds read low 0.984 | S. cerevisiae deletion strains, locus YOR080W, strain dia2, active compounds read low 0.998 | S. cerevisiae deletion strains, locus YOR083W, strain WHI5, active compounds read low 0.999 | S. cerevisiae deletion strains, locus YOR106W, strain vam3, active compounds read low 0.997 | S. cerevisiae deletion strains, locus YOR136W, strain idh2, active compounds read low 1 | S. cerevisiae deletion strains, locus YOR144C, strain elg1, active compounds read low 0.994 | S. cerevisiae deletion strains, locus YOR184W, strain ser1, active compounds read low 1.07 | S. cerevisiae deletion strains, locus YOR231W, strain MKK1, active compounds read low 0.989 | S. cerevisiae deletion strains, locus YOR265W, strain rbl2, active compounds read low 1.01 | S. cerevisiae deletion strains, locus YOR270C, strain vph1, active compounds read low 1.01 | S. cerevisiae deletion strains, locus YOR290C, strain snf2, active compounds read low 0.978 | S. cerevisiae deletion strains, locus YOR316C, strain cot1, active compounds read low 0.976 | S. cerevisiae deletion strains, locus YPL051W, strain arl3, active compounds read low 0.982 | S. cerevisiae deletion strains, locus YPL078C, strain atp4, active compounds read low 0.98 | S. cerevisiae deletion strains, locus YPL106C, strain sse1, active compounds read low 0.991 | S. cerevisiae deletion strains, locus YPL240C, strain hsp82, active compounds read low 0.977 | S. cerevisiae deletion strains, locus YPL241C, strain CIN2, active compounds read low 0.983 | S. cerevisiae deletion strains, locus YPL256C, strain CLN2, active compounds read low 0.95 | S. cerevisiae deletion strains, locus YPR119W, strain clb2, active compounds read low 0.973 | S. cerevisiae deletion strains, locus YPR141C, strain kar3, active compounds read low 0.96 | S. cerevisiae deletion strains, locus YPR163C, strain tif3, active compounds read low 0.997 | S. cerevisiae deletion strains, locus YPR167C, strain met16, active compounds read low 1 | S. cerevisiae deletion strains, strain wtn01, active compounds read low 1.03 | S. cerevisiae strains, strain wild type, active compounds read low 1.04
